Experimental data from PubChem BioAssay AID1159580 (chemical genetic matrix, 2015).
In all, about 5,500 compounds went through this assay and about 2,000 (36%) were called active. Not shown: some 18% with an inconclusive outcome. Rule as the data show it: active = normalized growth mostly below about 0.91 (no sharp cut-off); inconclusive = no clear call, values can overlap the other calls; inactive = mostly above about 0.92. Some of the results follow.

Assay: chemical genetic growth profiling, strain panel (AID 1159580);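 also: tested at 20 µM; growth read once vehicle control cultures reached saturation at 30 °C; 1 = growth at the plate median or of vehicle wells; lower values mean less growth of the strain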
Conditions: growth OD
[1] = S. cerevisiae deletion strains, locus YAR019C, strain CDC15, stronger effect = lower value
[2] = S. cerevisiae deletion strains, locus YBL105C, strain PKC1, stronger effect = lower value
[3] = S. cerevisiae deletion strains, locus YBR135W, strain CKS1, stronger effect = lower value
[4] = S. cerevisiae deletion strains, locus YBR136W, strain MEC1, stronger effect = lower value
[5] = S. cerevisiae deletion strains, locus YBR160W, strain CDC28, stronger effect = lower value
[6] = S. cerevisiae deletion strains, locus YDL017W, strain CDC7, stronger effect = lower value
[7] = S. cerevisiae deletion strains, locus YDL028C, strain MPS1, stronger effect = lower value
[8] = S. cerevisiae deletion strains, locus YDL101C, strain DUN1, stronger effect = lower value
[9] = S. cerevisiae deletion strains, locus YDL108W, strain KIN28, stronger effect = lower value
[10] = S. cerevisiae deletion strains, locus YDL132W, strain cdc53, stronger effect = lower value
[11] = S. cerevisiae deletion strains, locus YDL214C, strain PRR2, stronger effect = lower value
[12] = S. cerevisiae deletion strains, locus YDR052C, strain DBF4, stronger effect = lower value
[13] = S. cerevisiae deletion strains, locus YDR054C, strain cdc34, stronger effect = lower value
[14] = S. cerevisiae deletion strains, locus YDR226W, strain ADK1, stronger effect = lower value
[15] = S. cerevisiae deletion strains, locus YDR477W, strain SNF1, stronger effect = lower value
[16] = S. cerevisiae deletion strains, locus YER123W, strain YCK3, stronger effect = lower value
[17] = S. cerevisiae deletion strains, locus YER133W, strain GLC7, stronger effect = lower value
[18] = S. cerevisiae deletion strains, locus YFL009W, strain cdc4, stronger effect = lower value
[19] = S. cerevisiae deletion strains, locus YFL029C, strain CAK1, stronger effect = lower value
[20] = S. cerevisiae deletion strains, locus YFR003C, strain YPI1, stronger effect = lower value
[21] = S. cerevisiae deletion strains, locus YFR019W, strain FAB1, stronger effect = lower value
[22] = S. cerevisiae deletion strains, locus YFR028C, strain CDC14, stronger effect = lower value
[23] = S. cerevisiae deletion strains, locus YGR040W, strain KSS1, stronger effect = lower value
[24] = S. cerevisiae deletion strains, locus YGR052W, strain FMP48, stronger effect = lower value
[25] = S. cerevisiae deletion strains, locus YGR092W, strain DBF2, stronger effect = lower value
[26] = S. cerevisiae deletion strains, locus YHR030C, strain SLT2, stronger effect = lower value
[27] = S. cerevisiae deletion strains, locus YHR079C, strain IRE1, stronger effect = lower value
[28] = S. cerevisiae deletion strains, locus YHR082C, strain KSP1, stronger effect = lower value
[29] = S. cerevisiae deletion strains, locus YHR205W, strain SCH9, stronger effect = lower value
[30] = S. cerevisiae deletion strains, locus YIL147C, strain SLN1, stronger effect = lower value
[31] = S. cerevisiae deletion strains, locus YJL095W, strain BCK1, stronger effect = lower value
[32] = S. cerevisiae deletion strains, locus YJL128C, strain PBS2, stronger effect = lower value
[33] = S. cerevisiae deletion strains, locus YJL157C, strain FAR1, stronger effect = lower value
[34] = S. cerevisiae deletion strains, locus YJR016C, strain ILV3, stronger effect = lower value
[35] = S. cerevisiae deletion strains, locus YJR066W, strain TOR1 (second series), stronger effect = lower value
[36] = S. cerevisiae deletion strains, locus YJR066W, strain TOR1, stronger effect = lower value
[37] = S. cerevisiae deletion strains, locus YKL048C, strain ELM1, stronger effect = lower value
[38] = S. cerevisiae deletion strains, locus YKL067W, strain YNK1, stronger effect = lower value
[39] = S. cerevisiae deletion strains, locus YKL101W, strain HSL1, stronger effect = lower value
[40] = S. cerevisiae deletion strains, locus YKL193C, strain SDS22, stronger effect = lower value
[41] = S. cerevisiae deletion strains, locus YKL203C, strain TOR2, stronger effect = lower value
[42] = S. cerevisiae deletion strains, locus YLR113W, strain HOG1, stronger effect = lower value
[43] = S. cerevisiae deletion strains, locus YLR133W, strain CKI1, stronger effect = lower value
[44] = S. cerevisiae deletion strains, locus YLR403W, strain SFP1, stronger effect = lower value
[45] = S. cerevisiae deletion strains, locus YML070W, strain DAK1, stronger effect = lower value
[46] = S. cerevisiae deletion strains, locus YMR001C, strain CDC5, stronger effect = lower value
[47] = S. cerevisiae deletion strains, locus YMR205C, strain PFK2 (second series), stronger effect = lower value
[48] = S. cerevisiae deletion strains, locus YMR277W, strain FCP1, stronger effect = lower value
[49] = S. cerevisiae deletion strains, locus YNL006W, strain LST8, stronger effect = lower value
[50] = S. cerevisiae deletion strains, locus YNL020C, strain ARK1, stronger effect = lower value
[51] = S. cerevisiae deletion strains, locus YNL161W, strain CBK1, stronger effect = lower value
[52] = S. cerevisiae deletion strains, locus YNL183C, strain NPR1, stronger effect = lower value
[53] = S. cerevisiae deletion strains, locus YNL207W, strain RIO2, stronger effect = lower value
[54] = S. cerevisiae deletion strains, locus YNL222W, strain SSU72, stronger effect = lower value
[55] = S. cerevisiae deletion strains, locus YNL307C, strain MCK1 (second series), stronger effect = lower value
[56] = S. cerevisiae deletion strains, locus YOL078W, strain AVO1, stronger effect = lower value
[57] = S. cerevisiae deletion strains, locus YOL136C, strain PFK27, stronger effect = lower value
[58] = S. cerevisiae deletion strains, locus YOR061W, strain CKA2, stronger effect = lower value
[59] = S. cerevisiae deletion strains, locus YOR119C, strain RIO1, stronger effect = lower value
[60] = S. cerevisiae deletion strains, locus YOR231W, strain MKK1, stronger effect = lower value
[61] = S. cerevisiae deletion strains, locus YOR329C, strain SCD5, stronger effect = lower value
[62] = S. cerevisiae deletion strains, locus YPL031C, strain PHO85, stronger effect = lower value
[63] = S. cerevisiae deletion strains, locus YPL153C, strain RAD53, stronger effect = lower value
[64] = S. cerevisiae deletion strains, locus YPL204W, strain HRR25, stronger effect = lower value
[65] = S. cerevisiae deletion strains, locus YPL209C, strain IPL1, stronger effect = lower value
[66] = S. cerevisiae deletion strains, locus YPL256C, strain CLN2, stronger effect = lower value
[67] = S. cerevisiae deletion strains, locus YPR025C, strain CCL1, stronger effect = lower value
[68] = S. cerevisiae deletion strains, locus YPR106W, strain ISR1, stronger effect = lower value
[69] = S. cerevisiae deletion strains, locus YPR111W, strain DBF20, stronger effect = lower value
[70] = S. cerevisiae deletion strains, strain NNK1, stronger effect = lower value
[71] = S. cerevisiae deletion strains, strain TSCII, stronger effect = lower value
[72] = S. cerevisiae deletion strains, locus YAL013W, strain DEP1, stronger effect = lower value
[73] = S. cerevisiae deletion strains, locus YBR229C, strain ROT2, stronger effect = lower value
[74] = S. cerevisiae deletion strains, locus YDR150W, strain NUM1, stronger effect = lower value
[75] = S. cerevisiae deletion strains, locus YEL061C, strain CIN8, stronger effect = lower value
[76] = S. cerevisiae deletion strains, locus YGR078C, strain PAC10, stronger effect = lower value
[77] = S. cerevisiae deletion strains, locus YHR087W, strain rtc3, stronger effect = lower value
[78] = S. cerevisiae deletion strains, locus YJR043C, strain POL32, stronger effect = lower value
[79] = S. cerevisiae deletion strains, locus YJR075W, strain HOC1, stronger effect = lower value
[80] = S. cerevisiae deletion strains, locus YLR039C, strain RIC1, stronger effect = lower value
[81] = S. cerevisiae deletion strains, locus YLR058C, strain SHM2 (second series), stronger effect = lower value
[82] = S. cerevisiae deletion strains, locus YLR085C, strain ARP6, stronger effect = lower value
[83] = S. cerevisiae deletion strains, locus YLR262C, strain YPT6, stronger effect = lower value
[84] = S. cerevisiae deletion strains, locus YML094W, strain GIM5, stronger effect = lower value
[85] = S. cerevisiae deletion strains, locus YMR219W, strain ESC1, stronger effect = lower value
[86] = S. cerevisiae deletion strains, locus YMR263W, strain SAP30, stronger effect = lower value
[87] = S. cerevisiae deletion strains, locus YNL128W, strain TEP1, stronger effect = lower value
[88] = S. cerevisiae deletion strains, locus YNL153C, strain GIM3, stronger effect = lower value
[89] = S. cerevisiae deletion strains, locus YNL298W, strain CLA4 (second series), stronger effect = lower value
[90] = S. cerevisiae deletion strains, locus YNL322C, strain KRE1, stronger effect = lower value
[91] = S. cerevisiae deletion strains, locus YNR030W, strain Alg12, stronger effect = lower value
[92] = S. cerevisiae deletion strains, locus YPL055C, strain LGE1, stronger effect = lower value
[93] = S. cerevisiae deletion strains, locus YPL241C, strain CIN2, stronger effect = lower value
[94] = S. cerevisiae deletion strains, locus YPR135W, strain CTF4, stronger effect = lower value

Measured: normalized growth

O=C(Nc1cc(Cl)cc(Cl)c1)c1cc(Br)ccc1O
inactive: [1] 0.944 | [2] 0.958 | [3] 0.946 | [4] 0.949 | [5] 0.955 | [6] 0.942 | [7] 0.955 | [8] 0.985 | [9] 0.953 | [10] 0.933 | [11] 0.849 | [12] 0.925 | [13] 0.939 | [14] 0.935 | [15] 0.872 | [16] 0.774 | [17] 0.831 | [18] 0.936 | [19] 0.942 | [20] 0.949 | [21] 0.91 | [22] 0.94 | [23] 0.888 | [24] 0.847 | [27] 0.68 | [28] 0.964 | [29] 0.656 | [30] 0.945 | [31] 0.76 | [32] 0.959 | [34] 0.944 | [35] 0.774 | [36] 0.792 | [37] 0.848 | [38] 0.799 | [39] 0.853 | [40] 0.936 | [41] 0.86 | [42] 0.892 | [43] 0.821 | [44] 0.747 | [45] 0.872 | [46] 0.941 | [47] 0.858 | [48] 0.945 | [49] 0.938 | [50] 0.738 | [51] 0.947 | [52] 0.917 | [53] 0.955 | [54] 0.949 | [55] 0.703 | [56] 0.952 | [57] 0.767 | [58] 0.749 | [59] 0.925 | [60] 0.888 | [61] 0.948 | [62] 0.841 | [63] 0.84 | [64] 0.801 | [65] 0.945 | [66] 0.871 | [67] 0.951 | [68] 0.971 | [69] 0.96 | [70] 0.964 | [71] 0.942
active: [25] 0.405 | [26] 0.816 | [33] 0.698

O=C(NNC(=O)c1ccc[nH]1)Nc1cc(Cl)cc(Cl)c1
inactive: [72] 1.01 | [73] 1 | [8] 0.991 | [74] 0.994 | [75] 0.996 | [76] 1 | S. cerevisiae deletion strains, locus YGR229C, strain SMI1, stronger effect = lower value 1.02 | [26] 1.07 | [77] 1.02 | [78] 1.01 | [79] 1.01 | S. cerevisiae deletion strains, locus YKL190W, strain CNB1, stronger effect = lower value 1.01 | [80] 1.05 | [81] 1.01 | [82] 1.04 | [83] 1.03 | [84] 0.992 | [85] 1 | [86] 1.02 | [87] 1.03 | [88] 0.988 | [89] 1.05 | [90] 0.996 | [91] 1.01 | S. cerevisiae deletion strains, locus YOL006C, strain TOP1, stronger effect = lower value 1.08 | [92] 1.02 | [93] 0.922 | [94] 1 | S. cerevisiae strains, strain wild type, stronger effect = lower value 1.02

O=C(Nc1ccc(F)cc1)c1cc(Br)ccc1O
inactive: [1] 0.91 | [2] 0.907 | [3] 0.901 | [4] 0.913 | [5] 0.899 | [7] 0.909 | [8] 0.952 | [9] 0.897 | [10] 0.94 | [11] 0.867 | [14] 0.941 | [15] 0.882 | [16] 0.806 | [17] 0.908 | [19] 0.894 | [20] 0.907 | [21] 0.901 | [23] 0.797 | [24] 0.901 | [25] 0.614 | [27] 0.827 | [28] 0.813 | [29] 0.615 | [30] 0.918 | [31] 0.791 | [32] 0.957 | [33] 0.83 | [34] 0.923 | [35] 0.904 | [36] 0.786 | [37] 0.891 | [38] 0.853 | [39] 0.817 | [40] 0.901 | [41] 0.873 | [43] 0.835 | [44] 0.834 | [45] 0.86 | [46] 0.908 | [47] 0.832 | [49] 0.923 | [50] 0.797 | [51] 0.913 | [52] 0.758 | [53] 0.907 | [54] 0.902 | [55] 0.776 | [56] 0.898 | [57] 0.837 | [58] 0.773 | [59] 0.881 | [60] 0.845 | [61] 0.912 | [62] 0.865 | [63] 0.777 | [64] 0.862 | [65] 0.909 | [67] 0.907 | [68] 0.914 | [69] 0.893 | [70] 0.927 | [71] 0.902
active: [6] 0.898 | [12] 0.905 | [13] 0.876 | [18] 0.887 | [22] 0.863 | [42] 0.804 | [48] 0.884 | [66] 0.837

Clc1cc(Cl)cc(Br)c1
inactive: [72] 1.03 | [73] 1.02 | [8] 1.02 | S. cerevisiae deletion strains, locus YDL134C, strain PPH21, stronger effect = lower value 1.02 | [74] 1.04 | [75] 1.03 | [76] 1.01 | [26] 1.1 | [77] 1.05 | [78] 1.01 | [79] 1 | [80] 1.09 | [81] 1.02 | [82] 1.14 | [83] 1.07 | [84] 1.04 | [85] 1.02 | [86] 1.02 | [87] 1.02 | [88] 1.01 | [89] 1.08 | [90] 1.02 | [91] 1.05 | [92] 1.03 | [93] 1.04 | [94] 1.16
